Measured values reported in the supplement of paper PMC7057948, “A genome-wide approach for identification and characterisation of metabolite-inducible systems” (Nature Communications, 2020).

These compounds were tested on HpdA/P_H16_RS24175 L-tyrosine biosensor (pEH158) (assay: relative induction of RFP reporter vs primary effector (background-corrected); higher = stronger activation of the biosensor). Settings: inducer concentration 5 mM; 6 h; Cupriavidus necator H16; minimal medium + 0.4% gluconate.
Description: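 C. necator H16 strains, each carrying one of 21 transcription factor/inducible promoter–mRFP biosensor plasmids, were grown in minimal medium in 96-well plates (robotic platform). Each was exposed to 46 structurally or metabolically related compounds at 5 mM at 30 °C. OD-normalised RFP fluorescence was read 6 h later and expressed as relative induction (%) = 100 × (FL compound − FL uninduced)/(FL primary inducer − FL uninduced); mean of n=4.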
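Note: RFP excited at 585 nm with emission read at 620 nm, culture medium blanks subtracted from fluorescence and absorbance prior to normalisation.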

Row | SMILES | relative induction of RFP reporter
1 | NCC(O)C(=O)O (centres undefined) [3-amino-2-hydroxypropanoate] | -0.0973%
2 | NCC(N)C(=O)O (centres undefined) [2,3-diaminopropanoate] | 0.123%
3 | CC(N)CC(=O)O (centres undefined) [3-aminobutanoate] | -0.135%
4 | N[C@@H](Cc1c[nH]c2ccccc12)C(=O)O [L-tryptophan] | 0.00902%
